This is a sample that favours compounds with a hit; in the whole collection about 3.6% have one here.
GALC G270D act = A Novel Cell-Based Assay to Identify Small Molecules for B -Galactocerebrosidase | P54803 | 145M-Twi-hGALC-G270D cells (Twitcher mouse brain line with human GALC G270D), HMU-beta-Gal fluorescence, 48 h | Potency, µM (doses to about 57.5 µM), most hits filed as activators | actives 0.1% (n = 45,000); further: 0% is about no effect; nearly all actives have a fitted effect of over 65% in size
Target sequence (P54803 whole entry G286D): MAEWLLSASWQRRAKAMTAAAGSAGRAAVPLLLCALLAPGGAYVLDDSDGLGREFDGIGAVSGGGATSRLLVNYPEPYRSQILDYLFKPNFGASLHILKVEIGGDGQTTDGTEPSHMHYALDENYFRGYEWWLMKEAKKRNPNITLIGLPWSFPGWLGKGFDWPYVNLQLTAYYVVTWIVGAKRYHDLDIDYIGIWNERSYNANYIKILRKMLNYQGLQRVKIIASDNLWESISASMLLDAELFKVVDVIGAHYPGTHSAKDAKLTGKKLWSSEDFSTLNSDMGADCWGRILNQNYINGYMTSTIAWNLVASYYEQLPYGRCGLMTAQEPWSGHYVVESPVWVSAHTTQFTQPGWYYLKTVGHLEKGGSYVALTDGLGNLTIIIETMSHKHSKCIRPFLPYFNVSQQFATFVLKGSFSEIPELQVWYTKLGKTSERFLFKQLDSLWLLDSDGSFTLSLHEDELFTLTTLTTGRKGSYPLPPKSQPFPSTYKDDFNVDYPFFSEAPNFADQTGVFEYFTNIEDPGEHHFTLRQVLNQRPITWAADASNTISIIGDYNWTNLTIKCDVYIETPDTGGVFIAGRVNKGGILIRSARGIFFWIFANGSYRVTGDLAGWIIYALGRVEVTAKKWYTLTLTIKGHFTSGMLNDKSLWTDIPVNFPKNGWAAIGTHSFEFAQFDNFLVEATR
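Brain-derived Twitcher mouse 145M-Twi cells stably expressing human GALC-G270D or wild-type GALC, treated live, then residual GALC activity read by fluorescence of HMU-b-Gal substrate (0.1 mM final) in citrate-phosphate buffer pH 5.2 with sodium taurocholate. Signal increase indicates enhancement.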
mTORC1 inh = Acumen qHTS Assay for Inhibitors of the mTORC1 Signaling Pathway in MEF (Tsc2-/-, p53-/-) Cells: Sytravon; Tsc2-/- p53-/- MEF, phospho-rpS6 immunofluorescence/PI, 24 h; AID 493208, 2011; Potency, µM (series often up to 38.3 µM), without a hit: at the top dose activity change, negative = inhibition, actives largely listed as inhibitors; actives 0.78% (n = 44,000);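 further: plate controls were DMSO for no effect and rapamycin for full effect; nearly all actives have a fitted effect of over 50% in size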
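Cell-based qHTS: Tsc2-/- p53-/- MEF, 24 h cpd, 37 °C; fix/perm, anti-phospho-S6 Alexa-488 + PI; Acumen 488 nm scan; pS6/PI ratio, % positive cells; rapamycin 7.5 nM = inhibition ref; PI count = viability.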
S16 viability = Cell viability qHTS assay in S16 Pmp22-F2sN cells. S16 Pmp22-F2sN Schwann cells viability, CellTiter-Glo, 24 h. actives 0.48% (n = 43,000). Potency, µM (doses to about 57.5 µM), for the others: at the highest dose activity change, negative = cytotoxicity, usual class: cytotoxic; further: on the % scale 0 is the no-effect control and ±100 the full control effect; nearly all actives have a fitted effect of over 65% in size
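Seed 500-1,000 S16 Pmp22-F2sN cells per well in phenol-red-free DMEM with 10% heat-inactivated FBS; pin-add 23 nL compound; incubate 24 h at 37C; add CellTiter-Glo, wait 15 min protected from light; read luminescence.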
NTMT1 inhibitor = Primary qHTS for Inhibitors of N-terminal methyltransferase 1 (NTMT1): MTaseGlo Assay | NTMT1 MTase-Glo SAH luminescence, purified enzyme | Potency, µM (highest dose often 114 µM), inactives show at the top dose activity change, negative = inhibition, actives largely listed as inhibitors | actives 2.5% (n = 59,000) | AID 1645870, 2021;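 further: plate controls were DMSO vehicle for no effect and no enzyme for full effect; nearly all actives have a fitted effect of over 65% in size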
PMP22 txn prim = Cell-based coincidence reporter assay to measure PMP22 gene transcription in S16 Pmp22-F2sN cells - Primary screen | S16 Pmp22-F2sN Schwann cells (luciferase reporters placed in the Pmp22 gene), FLuc/NLuc coincidence luminescence, 24 h | Potency, µM (highest dose often 57.5 µM), for the others: at the highest dose activity change, negative = inhibition, actives largely listed as inhibitors | actives 2% (n = 43,000) | AID 1508649, 2021; active means clear falling dose curves in both reporters; inconclusive means both reporters move, but less clearly or upward; inactive means either reporter flat; the % is the NLuc reporter signal; further: on the % scale 0 is the no-effect control and ±100 the full control effect
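qHTS, 1536-well. Cells seeded, compounds added by pin tool, 24 h 37C. Nano-Glo reagent 1 (lysis/FLuc), 10 min RT, read; Stop&Glo, 10 min RT, read NLuc.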
OvCa metastasis = Primary qHTS assay for Inhibitors of ovarian cancer metastasis using an organotypic tumor microenvironment (TME) model; AID 1963576, 2024; Potency, µM (series often up to 45.8 µM), for the others: at the highest dose activity change, negative = inhibition, actives largely listed as inhibitors; SKOV3ip1-GFP adhesion/invasion on 3D omental model, fluorescence; actives 0.1% (n = 46,000);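 further: plate controls were DMSO wells for no effect and tomatine positive control wells for full effect; nearly all actives have a fitted effect of over 65% in size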
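Adhesion/invasion was scored as fixed GFP-labeled SKOV3ip1 cell counts (488/509 nm), normalized to DMSO and tomatine controls. Cancer cells in serum-free medium, with four compound doses (0.36-46 umol/L), sat 2 hr at RT then 16 hr at 37 C on a 48 hr fibroblast/mesothelial/ECM culture.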
Active calls of the source: *; i = inactive; ? = inconclusive; nt = no result shown; ! = a repeat was not active; [ ] = another dose, or the depositor's remark. Unless noted, the call rests on the fitted dose curve; in most records, active means well fitted curve in the direction sought with a large enough effect; inconclusive means small, poorly fitted or top-dose-only effect, or another doubt; inactive means no such curve, though single readings can be large; an effect the other way counts as inactive or inconclusive. Potency means the concentration at half of the fitted maximal effect.

SMILES	GALC G270D act	mTORC1 inh	S16 viability	NTMT1 inhibitor	PMP22 txn prim	OvCa metastasis
O=C(Cn1nc(-c2ccc(F)cc2)ccc1=O)NCCc1ccccc1	nt	nt	nt	79µM*	nt	nt
CCOC(=O)c1ccc(N2C(=O)c3n[nH]c(C)c3C2c2ccc(CC)cc2)cc1 (stereo not given)	i	7%	25%	5%	0%	i
O=C(CC1(O)C(=O)N(Cc2ccccc2)c2ccc(Br)cc21)c1ccccc1 (stereo not given)	i	?	-14%	4%	?	i
Cc1cccc(NC(=O)c2c(NC(=O)c3ccccc3)sc3c2CCCC3)c1	i	9%	19%	45µM*	-1%	i
COc1ccccc1Nc1nn2c(=O)c3ccc(C(=O)NCc4cccs4)cc3nc2s1	i	-5%	7.9µM*	?	10µM*	i
Cc1ccc(N(C)S(=O)(=O)c2ccc(-c3cnc(C4CC4)o3)cc2)cc1	i	1%	?	5%	14µM*	-30%
COc1ccc(-c2cc(C(C)=O)c(C)n2CCC(=O)Nc2cc(Cl)ccc2C)cc1	i	-13%	0%	89µM*	-3%	-4%
O=c1c2oc3ccccc3c2n(Cc2ccccc2)c(=O)n1Cc1ccco1	i	-12%	-1%	89µM*	?	0%
NC1CCC(Nc2nc(Nc3ccc(C(=O)N4CCCCC4)cc3)c3ncn(-c4cccc(F)c4)c3n2)CC1 (stereo not given)	nt	nt	nt	40µM*	nt	-4%
N#C/C(=C\c1ccc(-c2ccc(C(=O)O)cc2)o1)c1nc2ccccc2[nH]1	i	-10%	6%	45µM*	-30%	3%
Cc1cc(Nc2ccc(Cl)cc2C)nc(-n2nc(C)cc2C)n1	i	0%	5.6µM*	26%	7µM*	-9%
CCC(C)/C=C(C)/C=C/C(=O)C1CCC(O)C(C)(O)C1=O (stereo not given)	nt	nt	nt	-2%[57.5 µM]	nt	nt
CC(C)(C)c1ccc(NC(=O)N2CCN(c3ncccc3Cl)CC2)cc1	nt	nt	nt	6%[57.5 µM]	nt	nt
Cc1cc(NCc2ccc(-c3cccnc3)cc2)nc(-c2ccccc2C(C)C)n1	nt	nt	nt	9%[57.5 µM]	nt	nt
COc1cc([C@@H]2c3cc4c(cc3[C@@H](O[C@@H]3O[C@@H]5CO[C@@H](C)O[C@@H]5[C@H](O)[C@@H]3O)[C@H]3COC(=O)[C@H]23)OCO4)cc(OC)c1O	nt	nt	nt	15%	nt	-12%
CCN(CC)CCn1c(=N)n(CCOc2ccccc2Cl)c2ccccc21	i	5.8µM*	28µM*	?	?	?
O=C(OCC#CCSc1nnc(-c2ccc3ccccc3c2)o1)c1ccc(OC(F)(F)F)cc1	nt	nt	nt	3%	nt	nt
CC(NC(=O)c1ccc(Cn2c(=O)c3cccn3c3cccnc32)cc1)c1ccccc1 (stereo not given)	i	6%	-4%	?	5%	-8%
CC(=O)Nc1cccc(-n2c(=O)n(C3CC3)c(=O)c3c(Nc4ccc(I)cc4F)n(C)c(=O)c(C)c32)c1	nt	nt	nt	5%	nt	11%
CCCN(CCC)CCNC(=O)C1CCN(c2nc3ccc(CC)cc3s2)CC1	i	16µM*	?	-20%	?	?
CCCN(CCC)C(=O)Cn1c(=O)n(Cc2ccc(C(=O)NCCc3ccc(Cl)cc3)cc2)c(=O)c2ccccc21	i	7%	15%	10%	?	41%

Bioassay records as filed in PubChem.
